Source: PubChem BioAssay
Only a selection was taken, and hits are over-represented in it overall.
Tg IFNy HTS = inhibitors of Toxoplasma gondii growth with IFN-gamma | Toxoplasma gondii growth in IFN-gamma-treated host cells; active compounds read low | activity change, negative = inhibition, % (concentration not given with the values) | actives 3.8% (n = 69,000); in the data active means activity change below about -70%, passing the limit was not always enough;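 further: host cells are HeLa cells infected with Toxoplasma gondii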
* marks the source's active call; other numbers are inactive results.

SMILES	Tg IFNy HTS
CCOc1ccc(-c2nc3c(s2)CN(S(=O)(=O)c2ccccc2)CC3)cc1	-48.9
Cc1cccc(C(=O)NCCc2csc(-c3ccccc3)n2)c1	152.3
c1ccc(-c2ncn(C3CCNC3)c2-c2cccn2-c2nccs2)cc1 (configuration not stated)	42.6
COc1ccccc1N(Cc1nc(-c2ccc(OC(C)C)cc2)oc1C)S(=O)(=O)c1ccccc1	-20.2
Cc1oc(-c2ccc(NC(=O)c3ccccc3)cc2)nc1Cn1cccn1	20.2
Cc1nn(Cc2nc(-c3ccc(NC(=O)c4ccccc4)cc3)oc2C)c(C)c1C	-92.8*
CCOc1ccc(-c2nc(CN3CCN(C(=O)NC4CCCCC4)CC3)c(C)o2)cc1	3.7
Cn1nc(-c2ccccc2)c2c1C[C@H]1CN(C(=O)C3(C)CC3)C[C@H]21	-28.8
Cc1ccc(S(=O)(=O)Nc2ccc3c(c2)C(=O)N([C@H](C)CO)C[C@@H](C)[C@@H](CN(C)Cc2ccc(C(F)(F)F)cc2)O3)cc1	7.6
Cc1nnc(NC(=O)c2c(O)c3ccccc3[nH]c2=O)s1	-54.1
Cc1ccc(Nc2nc(C(=O)Nc3cccc(Cl)c3C)nc3ccccc23)cc1	26.0
Fc1cccc(CN2CCN(Cc3cccc(-n4cccn4)c3)CC2)c1	-6.0
O=C(CN1CCc2[nH]nc(-c3ccccc3F)c2C1)N1C2CCC1c1snnc1C2 (configuration not stated)	-50.9
CN(C)CCN1C[C@@H]2CN(C(=O)[C@H]3CCCO3)C[C@H]2C1=O	158.6
COc1cc2c(cc1OC)-c1nnc(C)n1C(C)(C)C2	2.5
C=CCOc1ccc(CNc2ccc3[nH]c(=O)[nH]c3c2)cc1OC	-8.6
O=C(c1ccoc1)N1CCCn2c(nc(Cn3cncn3)cc2=O)C1	-8.7
CC1CCN(C(=O)c2cc3cccnc3n(Cc3ccc(F)cc3)c2=O)CC1	14.6
CC(=O)Nc1cccc(C(=O)N(Cc2ccsc2)CC(C)C)c1	-79.4*
O=c1[nH]c(SCc2c(Cl)cccc2Cl)nc2ccnn12	67.7
CC1(C(=O)NCc2ccc(F)cc2F)CCN(C(=O)Cc2ccc(F)cc2)CC1	-20.2
Cc1ccc(C(=O)Nc2sc3c(c2C(N)=O)CCC3)cc1C	179.8
CCN1CCn2c(C)cnc2C12CCN(Cc1ccco1)CC2	-4.7
COc1ccc(-n2c(=O)c(C(=O)NCc3ccccc3C)c(O)c3cccnc32)cc1	136.6
CO[C@@]12[C@@H]3NC3CN1C1=C(C(=O)C(N)=C(C)C1=O)[C@@H]2COC(N)=O (some centres not stated)	-79.9*
SMILES	Tg IFNy HTS
Cc1ccc(NC(=O)N2CCC[C@@]3(C(=O)N(C)C)CN(c4ccccn4)C[C@H]3C2)cc1	7.1
CCCCCN=c1ccn(Cc2ccccc2)c2ccccc12	-0.3
O=C(NC(=O)c1csnn1)Nc1cc(C(F)(F)F)cc(C(F)(F)F)c1	-101.1*
COc1ccc(C(=O)N2C[C@@H]3[C@H](c4ccccc42)[C@H](CO)N3Cc2ccccc2Cl)cc1	-1.1
Cn1c(=O)n(C)c2cc(NC(=O)C(c3ccc(F)cc3)N3CCOCC3)ccc21 (configuration not stated)	2.4
COc1ccc(CN2C(=O)CSC2c2cccnc2)cc1 (configuration not stated)	-44.8
CCCCOc1ccc(CNC(=O)c2ccc(-c3nc(CN4CCc5ccccc54)c(C)o3)cc2)cc1	-93.5*
CC(=O)Nc1ccc(C(=O)N2CCN(C(=O)c3ccco3)CC2)cc1	-51.9
CC1N(Cc2cccnc2)C(=O)COC12CCN(Cc1cnn(C)c1)CC2 (configuration not stated)	4.3
CC(=O)NCC(=O)N1Cc2cc(C#N)ccc2C1c1cnco1 (configuration not stated)	4.2
CN(Cc1ncc[nH]1)C(=O)C1CCCN(C2CCN(Cc3ccncc3)CC2)C1 (configuration not stated)	5.3
CC(C)Oc1ccc(CNc2nc(-c3nnc(-c4ccccc4)o3)nc3ccccc23)cc1	-19.1
CC(C)CN1C[C@@H]2CCN(C(=O)NC3CCCC3)CC[C@H]2S1(=O)=O	-55.3
Cc1cc2n(n1)CCC(=O)N2C(C)C(=O)NCCCN1CCC(N2CCCCC2)CC1 (configuration not stated)	68.0
CC1CCN(S(=O)(=O)c2ccc3c(c2)CCC(=O)N3CC(=O)NCc2ccccc2Cl)CC1	-49.9
N#Cc1c(=O)[nH]c(O)c2c(=N)oc3ccc(Cl)cc3c12	60.5
Cn1c2c(ccc1=O)CC(NS(=O)(=O)c1ccccc1)CC2 (configuration not stated)	-15.8
Cc1nnc(-c2ccccc2-c2ccc(-c3ccn[nH]3)cc2)o1	4.8
CC(C)C1COC2(CCCN(C(=O)c3cnccn3)C2)C1 (configuration not stated)	-9.5
CC1=NN(c2ccc(C(=O)O)cc2)C(=O)/C1=C\c1ccc(-c2cc(C)c(C)cc2[N+](=O)[O-])o1	38.7
CCS(=O)(=O)N1Cc2c(Cn3ccnc3)nn(C)c2C1	-23.5
Cc1ccc(-n2nc(-c3ccc(OC(F)(F)F)cc3)cc2NC(=O)C2CCC2)cc1C	-61.3
CCOC(=O)c1cc(NC(=O)c2ccc(F)c(Cl)c2)ccc1Oc1cncc(Cl)c1	-89.6*
Cn1c(CNC(=O)C2CCC2)nc2c1CN(S(=O)(=O)c1ccc(F)cc1)CC2	-16.4
CCC(C)n1ncn(-c2ccc(N3CCN(c4ccc(OCC5COC(Cn6cncn6)(c6ccc(Cl)cc6Cl)O5)cc4)CC3)cc2)c1=O (configuration not stated)	-95.1*
SMILES	Tg IFNy HTS
NC(=O)c1cc2c(s1)-c1cc(Cl)ccc1SC2	-79.0*
COc1cccc(C(=O)N2CCc3c([nH]c4ccccc34)C2c2ccc(SC)cc2)c1 (configuration not stated)	-63.0
CC(NC(=O)c1nc(Nc2ccc(F)cc2)c2ccccc2n1)c1ccccc1 (configuration not stated)	-8.1
Cc1ccc(N2CC(C(=O)Nc3cc(-c4csnn4)ccc3C)CC2=O)c(C)c1 (configuration not stated)	3.2
CN(C)C(=O)CN1CCN(Cc2cccc(C(=O)Nc3cnn(C)c3)c2)CC1	11.1
Cc1cc(N2CC(C(=O)O)CC2=O)ccc1NC(=O)c1ccco1 (configuration not stated)	1.7
O=C(NC1CC1)c1cc2n(n1)CCN(C(=O)CCc1ccc3c(c1)OCO3)C2	-0.8
COCCCNC(=O)c1ccccc1C(=O)Nc1cc(C(F)(F)F)cc(C(F)(F)F)c1	36.7
COc1cc(C(=O)N2CCOC(c3cc4cc(F)ccc4cn3)C2)nc(OC)n1 (configuration not stated)	-2.2
CCc1nc(C)c(C(=O)N2CCCC(c3[nH]ncc3-c3ccc(C)cc3)C2)o1 (configuration not stated)	-6.9
C=CCn1c(=S)sc2c(N3CCN(c4ccccc4)CC3)ncnc21	-20.2
CCc1csc(CNC2CCC3(CCNCC3)CC2)n1	-75.8*
O=C(O)C1CC(=O)N(Cc2nccn2Cc2ccccc2)C1 (configuration not stated)	5.7
Cc1nc(CN2C[C@@H]3CN(C(=O)C4CC4)C[C@H]3C2=O)cs1	-1.8
CCCc1cnc(N2CCN(C(=O)c3c(-c4ccccc4)noc3C)CC2)nc1	-81.7*
CC(=O)c1cc(C(=O)Nc2cnn(Cc3ccc(F)cc3)c2)cs1	-57.5
CN(C)C(=O)c1n[nH]c2c1CCN(Cc1nccs1)C2	-8.1
Clc1ccc(-c2csc(-c3ccc(-n4cncn4)nc3)n2)cc1	3.9
CO[C@H]1C(=O)[C@@]2(C)[C@H]([C@@H](OC(=O)c3ccccc3)[C@@]3(O)C[C@H](OC(=O)[C@H](O)[C@@H](NC(=O)OC(C)(C)C)c4ccccc4)C(C)=C1C3(C)C)[C@]1(OC(C)=O)CO[C@@H]1C[C@H]2OC	-78.8*
Cc1cc(C)n(-c2ccc(CCC(=O)Nc3nc(-c4ccccn4)cs3)cc2)n1	-97.9*
COc1ccc(-c2nc(Cn3c(C)cc(C)c(-c4nc(-c5ccccc5)no4)c3=O)c(C)o2)cc1	-86.3*
Cc1nc(-c2ccc(F)cc2)sc1CCNC(=O)c1ccc(Cl)cc1	-57.6
CC1=NS(=O)(=O)NC(C)=C1CCC(=O)O	19.3
O=C(C1CC2CN(Cc3ccc(Cl)cc3)CC1O2)N1CCOCC1 (configuration not stated)	-19.3
c1cc2c(cc1CN1CCC(Cc3noc(C4CC4)n3)CC1)OCCO2	-40.2
COc1ccccc1-c1ccc2c(c1)[C@@H]1[C@@H](CCN1C(=O)C1CCC1)[C@H](CO)N2	-72.0*
